# According to ChEMBL document CHEMBL3988442, “University of Dundee, Small-Polar-MMV Screening Library” (2021):
# In all, about 69,000 compounds went through this assay and about 1,000 (1.4%) showed an effect of 50% or more. The sample as a whole holds a higher share of strong results than the screen did.
# System: Leishmania donovani
# Test: Leishmania intramacrophage assay
# Type: functional, organism-based
# Parameters: scale not given: in the data most compounds retested in dose-response had high values
compound,measurement,setting,value
CC(C)CCN(C)Cc1ccccc1-c1nc(C(C)C)cc(=O)[nH]1,Percent Effect,"30.3 µM, […]",41.3%
CNc1cc2c(nn1)CCN(C(=O)c1coc(Br)c1)C2,Percent Effect,30 µM,-2.691%
COCCC1(CO)CCCN(Cc2cc(C(F)(F)F)ccc2F)C1 (stereo unspecified),Percent Effect,"30.3 µM, […]",0.4261%
O=C(Nc1cccc(CN2CCC(CO)CC2)c1)c1cc(Cl)c[nH]1,Percent Effect,"30.3 µM, […]",28.48%
COCCNC(=O)Cn1cc2c(n1)c(C)nn2C,Percent Effect,"30.3 µM, […]",-28.68%
O=C(NCCSC1CCCC1)c1cc(C2CC2)on1,Percent Effect,"30.3 µM, […]",-5.763%
Cc1ccc2nc(C)cc(C(=O)NCc3csc(N(C)C)n3)c2c1,Percent Effect,"30.3 µM, […]",25.38%
COCCN(C)CC1CCCN1S(=O)(=O)Cc1ccccc1F (stereo unspecified),Percent Effect,"30.3 µM, […]",-13.31%
O=C(CCO)N1CCOC2(CCCN(C(=O)c3ccco3)C2)C1 (stereo unspecified),Percent Effect,"30 µM, 30.03 µM",-4.275%
O=C(c1ccco1)N1CCCC2(C1)CN(c1nncs1)CCO2 (stereo unspecified),Percent Effect,"30.3 µM, […]",54.73%
CC(=O)N1CCCC2(C1)CN(c1nncs1)CCO2.O=C(O)C(F)(F)F (stereo unspecified),Percent Effect,"30.3 µM, […]",42.05%
CO[C@@H]1CCN(S(=O)(=O)c2cccs2)[C@H]1Cc1cccnc1.O=C(O)C(F)(F)F,Percent Effect,"30.3 µM, […]",35.84%
Cc1cccc(C)c1OCC(=O)NS(=O)(=O)c1c(C)noc1C,Percent Effect,30 µM,12.57%
CC(C)S(=O)(=O)N1CCC(c2[nH]ncc2S(C)(=O)=O)C1 (stereo unspecified),Percent Effect,"30.3 µM, […]",-8.157%
COc1ccc(-c2ccccc2CCN)c(OC)c1OC,Percent Effect,"30.3 µM, […]",95.35%
COc1ccc(-c2ccccc2CN)c(OC)c1,Percent Effect,"30.3 µM, […]",18.4%
COc1ccc(-c2cc(CN)ccc2F)c(OC)c1OC,Percent Effect,"30.3 µM, […]",-7.273%
CC(C)N1CC[C@@H]2[C@H](COCC3CC3)CN(C)C(=O)[C@@H]2CC1.O=C(O)C(F)(F)F,Percent Effect,"30.3 µM, […]",9.802%
CS(=O)(=O)c1ccc(NC(=O)NCCC2=CCCCC2)cc1,Percent Effect,"30.3 µM, […]",16.41%
O=C(NC(CN1CCCC1)c1ccccc1)c1c(O)cc(F)cc1F (stereo unspecified),Percent Effect,"30.3 µM, […]",5.752%
COc1ccc(CNC(Cn2cncn2)c2ccccc2)cc1C (stereo unspecified),Percent Effect,"30.3 µM, […]",17.02%
Cl.O=C(NCc1ccc(F)cc1)N1CCN(CC(O)C2CC2)CC1 (stereo unspecified),Percent Effect,"30.3 µM, […]",10.63%
Cc1ccc(CNC(CN2CCN(C)CC2)c2ccccc2)cc1 (stereo unspecified),Percent Effect,"30 µM, 30.03 µM",94.58%
Cc1ccc(CNC(=O)CN2CCN(CC(O)C3CC3)CC2)cc1.Cl.Cl (stereo unspecified),Percent Effect,"30 µM, 30.03 µM",31.99%
Cc1ccc(CNC(c2ccccc2)c2nccn2C)cc1C (stereo unspecified),Percent Effect,"30 µM, 30.03 µM",38.71%
Cc1ccc(CNC(c2ccccc2)c2nccn2C)cc1.Cl (stereo unspecified),Percent Effect,30 µM,-15.51%
CNS(=O)(=O)c1cccc(C(C)NCc2ccc(F)c(F)c2)c1 (stereo unspecified),Percent Effect,"30.3 µM, […]",11.11%
Cn1cc(C(NCc2ccc(F)cc2)c2cccc(F)c2)cn1 (stereo unspecified),Percent Effect,"30.3 µM, […]",7.526%
O=C(O)C(F)(F)F.O=C1COC2(CCN(S(=O)(=O)C3CC3)CC2)CN1c1cccnc1,Percent Effect,"30.3 µM, […]",-7.696%
COc1ccc(C)nc1NC(=O)Cc1c(C)nn(C)c1C,Percent Effect,"30.3 µM, […]",1.753%
CC(C)NC(=O)c1ccc2nnc(C3CCN(S(C)(=O)=O)C3)n2c1 (stereo unspecified),Percent Effect,"30.3 µM, […]",33.79%
CC(Cn1cncn1)NC(=O)N1CC2(CCCC2)c2ccccc21 (stereo unspecified),Percent Effect,"30.3 µM, […]",3.028%
COc1ccc(C2CCCN2C(=O)NCCCn2cccn2)cc1 (stereo unspecified),Percent Effect,"30.3 µM, […]",9.048%
COc1ccc(C2CCCN2C(=O)NCCNc2ncccn2)cc1 (stereo unspecified),Percent Effect,"30 µM, 30.03 µM",9.2%
COc1ccc(C2CCCN2C(=O)NCCNc2ccccn2)cc1 (stereo unspecified),Percent Effect,"30.3 µM, […]",69.63%
CC(=O)c1cccc(-n2nc(C(C)=O)c(C(C)=O)c2C)c1,Percent Effect,"30.3 µM, […]",-0.2536%
COC[C@@]12CC[C@@H](N3CCOCC3)C[C@H]1CCN(c1ncccc1F)C2,Percent Effect,"30.3 µM, […]",25.63%
COC[C@@]12CC[C@@H](N3CCOCC3)C[C@H]1CCN(c1ncccc1C)C2,Percent Effect,"30.3 µM, […]",25.83%
COC[C@@]12CC[C@@H](N3CCOCC3)C[C@H]1CCN(c1ncccc1Cl)C2,Percent Effect,"30 µM, 30.03 µM",52.08%
CC(c1nccs1)N(C)C(=O)c1cc(CN(C)Cc2ccccc2)on1 (stereo unspecified),Percent Effect,"30.3 µM, […]",13.49%
Cc1cnn(CC2CCCN2C(=O)c2cc(Cl)ccc2F)c1 (stereo unspecified),Percent Effect,"30 µM, 30.03 µM",-5.128%
CC1CCC(N2Cc3nc(N)ncc3C2=O)CC1 (stereo unspecified),Percent Effect,"30.3 µM, […]",-33.84%
Nc1ncc2c(n1)CN(C1CCCC1)C2=O,Percent Effect,"30 µM, 30.03 µM",22.17%
CN1CCC(N2Cc3nc(N)ncc3C2=O)CC1,Percent Effect,"30.3 µM, […]",54.63%
CCC1=NN2C(=N)/C(=C\c3cccn3-c3ccc(Cl)cc3)C(=O)N=C2S1,Percent Effect,"30.3 µM, […]",-2.316%
CCN1C(=O)CC[C@@H]2[C@H]1CCN2S(=O)(=O)Cc1ccc(C)cc1,Percent Effect,"30.3 µM, […]",17.88%
Cl.Fc1cccc(F)c1Cn1c(C2CCCNC2)cc2cccnc21 (stereo unspecified),Percent Effect,"30.3 µM, […]",-15.48%
Cl.Fc1cccc(F)c1Cn1c(C2CCNCC2)cc2cccnc21,Percent Effect,"30.3 µM, […]",57.89%
Cl.Fc1ccccc1Cn1c(C2CCNCC2)cc2cccnc21,Percent Effect,"30.3 µM, […]",43.21%
Cc1nc(Nc2ncccn2)cc(C2CCN(CC(C)C)C2)n1 (stereo unspecified),Percent Effect,"30.3 µM, […]",2.022%
CN1CSC[C@H]1C(=O)N1CCN(Cc2cccc(F)c2)CC1,Percent Effect,"30.3 µM, […]",4.358%
Cc1cc(N(C)CC2COc3ccccc3O2)nc(N)n1 (stereo unspecified),Percent Effect,"30.3 µM, […]",51.06%
Cc1cc(N(C)CCCn2cccn2)nc(N)n1,Percent Effect,"30.3 µM, […]",27.03%
CN(CC1COc2ccccc2O1)C(=O)C1=NN(C)C(=O)CC1 (stereo unspecified),Percent Effect,"30.3 µM, […]",18.48%
COc1ccccc1OCCCN(C)c1cc(C)nc(N)n1,Percent Effect,"30.3 µM, […]",16.27%
CN(Cc1nc(CC2CC2)no1)CC1COc2ccccc2O1 (stereo unspecified),Percent Effect,"30.3 µM, […]",-8.353%
CCN1CC(CN(C)c2cc(C)nc(N)n2)Oc2ccccc21 (stereo unspecified),Percent Effect,"30.3 µM, […]",84.12%
Cc1cc(N(C)CC2COc3ccccc3O2)nc(C)n1 (stereo unspecified),Percent Effect,"30.3 µM, […]",59.02%
CN(Cc1nnnn1C1CC1)CC1COc2ccccc2O1 (stereo unspecified),Percent Effect,"30.3 µM, […]",4.21%
Cc1csc(CN2CC(CO)Oc3ccccc32)n1 (stereo unspecified),Percent Effect,"30.3 µM, […]",-4.409%
COc1ccccc1CNC(=O)N1CCCC(NS(C)(=O)=O)C1 (stereo unspecified),Percent Effect,"30 µM, 30.03 µM",-10.5%
Br.O=C(O)c1csc(NCCc2ccccc2)n1,Percent Effect,"30.3 µM, […]",-6.16%
CC(C)n1cnnc1CNC(=O)c1cnn(-c2ccccc2)c1,Percent Effect,"30.3 µM, […]",5.112%
Cc1cc(NC(=O)CN2CCOC(CN(C)C)C2)n(C)n1 (stereo unspecified),Percent Effect,"30.3 µM, […]",9.756%
Cc1nn(C)c(C)c1NC(=O)CN1CCOC(CN(C)C)C1 (stereo unspecified),Percent Effect,"30.3 µM, […]",51.92%
Cc1nn(C)c(C)c1NC(=O)CN1CCOC(Cn2cccn2)C1 (stereo unspecified),Percent Effect,"30.3 µM, […]",7.584%
